Experiment [1] in a line: ATG_PBREM_CIS: Attagene CIS-FACTORIAL HepG2 Assay for human Phenobarbital-responsive Enhancer Module (PBREM) (AID 2282955). To be noted: HepG2 PBREM cis-reporter, Attagene multiplexed transcription; actives raise or lower the signal. The method, boiled down: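 HepG2 cells transiently transfected with multiple cis-regulated reporter units measure endogenous transcription factor activity; 24 h compound exposure. Reporter mRNA quantified by RT-PCR, fluorescent labelling, HpaI digestion and capillary electrophoresis; bidirectional fit versus DMSO.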

Experiment [2] has as its target Paired box protein Pax-6 (Homo sapiens) (UniProt P26367). Put plainly: ATG_Pax6_CIS: Attagene CIS-FACTORIAL HepG2 Assay for human Paired Box 6 (PAX6) (AID 2282956). As to conditions: HepG2 CIS-FACTORIAL PAX6 reporter transcription, RNA readout; actives raise or lower the signal. The method, boiled down: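 HepG2 cells transiently transfected with cis-promoter-driven multiplexed reporter units sensing endogenous transcription factor activity; 24 h chemical exposure. Reporter mRNA quantified by RT-PCR, 6-FAM labelling, HpaI digestion and capillary electrophoresis; bidirectional fit versus DMSO baseline.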

Experiment [3] is described as follows: ATG_PXRE_CIS: Attagene CIS-FACTORIAL HepG2 Assay for human Pregnane X Receptor Element (PXRE) (AID 2282957). As to conditions: HepG2 Attagene CIS-FACTORIAL PXRE reporter, mRNA; actives raise or lower the signal. A digest of the protocol: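 Transfect HepG2 with MRTUs (cis promoter elements); dose chemical, incubate 24 h; isolate RNA, RT with oligo(dT), PCR, 6-FAM label, HpaI cut, CE. Gain/loss fit vs DMSO.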

A short description of experiment [4]: ATG_PPRE_CIS: Attagene CIS-FACTORIAL HepG2 Assay for human Peroxisome Proliferator-activated Response Element (PPRE) (AID 2282958). As to conditions: HepG2 PPRE cis-element reporter, Attagene transcription factor profiling; actives raise or lower the signal. A digest of the protocol: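 HepG2 cells are transiently transfected with multiplexed cis-promoter reporter units to report endogenous PPAR activity. After 24 h dosing, reporter mRNA is read by RT-PCR and capillary electrophoresis. Fitting is bidirectional against DMSO.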

The nature of experiment [5]: ATG_RORE_CIS: Attagene CIS-FACTORIAL HepG2 Assay for human RAR-related Orphan Receptor Element (RORE) (AID 2282959). To be noted: HepG2 Attagene cis-factorial RORE reporter, mRNA; actives raise or lower the signal. The method, boiled down: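 HepG2 cells carrying transiently transfected cis-regulated reporter units; RORE-driven reporter mRNA quantified 24 h post-dosing by RT-PCR, 6-FAM primer extension, HpaI digestion and capillary electrophoresis. Bidirectional fit versus DMSO.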

Experiment [6] is described as follows: ATG_Sox_CIS: Attagene CIS-FACTORIAL HepG2 Assay for human SRY-box transcription factor (SOX) (AID 2282960). To be noted: HepG2 Attagene cis-factorial SOX reporter, mRNA; actives raise or lower the signal. A digest of the protocol:
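HepG2 cells transiently transfected with multiple cis-regulated reporter units, then dosed for 24 h. Reporter mRNA quantified by RT-PCR, fluorescent labelling, HpaI digestion and capillary electrophoresis; bidirectional fit versus DMSO.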

In experiment [7] the target is Transcription factor Sp1 (Homo sapiens) (UniProt P08047). The experiment in a line: ATG_Sp1_CIS: Attagene CIS-FACTORIAL HepG2 Assay for human Specificity Protein 1 (Sp1) (AID 2282961). As to conditions: HepG2 Sp1 cis-reporter transcription, actives raise or lower the signal. The method, boiled down:
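HepG2 cells transiently transfected with multiplexed cis-regulated reporter constructs, chemical exposure 24 h. Reporter mRNA quantified by RT-PCR with capillary electrophoresis; bidirectional fit relative to DMSO.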

A short description of experiment [8]: ATG_SREBP_CIS: Attagene CIS-FACTORIAL HepG2 Assay for human Sterol Regulatory Element Binding (SREBP) (AID 2282962). To be noted: HepG2 Attagene cis-factorial SREBP reporter, mRNA; actives raise or lower the signal. A digest of the protocol:
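HepG2 cells transiently transfected with multiplexed cis-promoter reporter units sensing endogenous transcription factors; reporter mRNA measured 24 h after dosing by RT-PCR, 6-FAM labeling, HpaI digestion and capillary electrophoresis. Bidirectional fit versus DMSO.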

Experiment [9] addresses Signal transducer and activator of transcription 3 (Homo sapiens) (UniProt P40763). The experiment in a line: ATG_STAT3_CIS: Attagene CIS-FACTORIAL HepG2 Assay for human Signal Transducer and Activator of Transcription 3 (STAT3) (AID 2282963). As to conditions: HepG2, Attagene cis-factorial STAT3 reporter transcription; actives raise or lower the signal. A digest of the protocol: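 Endogenous STAT3-responsive cis-element activity was read in transiently transfected HepG2 cells after 24 h treatment. Reporter transcripts were quantified via RT-PCR and capillary electrophoresis, with DMSO as negative control and bidirectional curve fitting.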

Experiment [10] can be described thus: ATG_TA_CIS: Attagene CIS-FACTORIAL HepG2 Assay for human TA Basal Promoter (AID 2282964). As to conditions: HepG2 Attagene CIS-factorial TA basal promoter reporter; actives raise or lower the signal. A digest of the protocol: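 Fluorescence from labelled RT-PCR reporter fragments, separated by capillary electrophoresis, gives the signal. Cells: HepG2 transiently carrying multiple reporter units, 24 h chemical dosing. Gain or loss relative to DMSO.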

Experiment [11] can be described thus: ATG_TCF_b_cat_CIS: Attagene CIS-FACTORIAL HepG2 Assay for human T-Cell-Factor with beta-catenin (TCF/b-cat) (AID 2282965). As to conditions: HepG2 TCF/beta-catenin cis-reporter transcription, actives raise or lower the signal. The method, boiled down: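 Endogenous TCF/LEF activity read as reporter transcript level via RT-PCR and capillary electrophoresis fluorescence in transfected HepG2, 24 h exposure; gain or loss of signal fitted against DMSO controls.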

Experiment [12] can be described thus: ATG_TAL_CIS: Attagene CIS-FACTORIAL HepG2 Assay for human TAL Basal Promoter (AID 2282966).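 Note: background control endpoint measuring basal TAL promoter reporter mRNA not a specific factor.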 As to conditions: HepG2 Attagene cis-factorial TAL promoter reporter; actives raise or lower the signal. The method, boiled down:
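Fluorescence of labelled reporter cDNA fragments, resolved by capillary electrophoresis, gave the readout. Human HepG2 liver cells carried transiently transfected cis-element reporter units and were treated for 24 hours; activity was fitted bidirectionally against DMSO.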

Experiment [13] can be described thus: ATG_TGFb_CIS: Attagene CIS-FACTORIAL HepG2 Assay for human Transforming Growth Factor (TGF) (AID 2282967). As to conditions: HepG2 Attagene CIS TGFb reporter, mRNA transcription; actives raise or lower the signal. A digest of the protocol: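 Bidirectional fitting relative to DMSO gave the endpoint. Underlying data: reporter mRNA from HepG2 cells carrying transiently transfected cis-regulated reporter constructs, harvested 24 h after dosing and analyzed by RT-PCR and capillary electrophoresis.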

The target in experiment [14] is Estrogen receptor (Homo sapiens) (UniProt P03372). Put plainly: ATG_ERa_TRANS: Attagene TRANS-FACTORIAL HepG2 Assay for human Estrogen Receptor alpha (ERa) (AID 2282970; active = hit-call score of the fitted dose curve at least 0.9, where 1 is the maximum). As to conditions: HepG2 Attagene TRANS ERa GAL4 reporter, mRNA. A digest of the protocol: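 Human liver HepG2, transient transfection of multiple GAL4-UAS reporter units; TRANS format (exogenous NR-Gal4 chimera). 24 h dosing. Readout: reporter mRNA, RT-PCR, 6-FAM primer extension, HpaI digest, capillary electrophoresis. Positive direction vs DMSO.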

Experiment [15] concerns the target X-box-binding protein 1 (Homo sapiens) (UniProt P17861). The experiment in a line: ATG_Xbp1_CIS: Attagene CIS-FACTORIAL HepG2 Assay for human X-box Binding Protein 1 (XBP1) (AID 2282972). As to conditions: HepG2 XBP1 cis-element reporter, Attagene multiplex; actives raise or lower the signal. A digest of the protocol:
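HepG2 cells transiently transfected with multiple cis-element reporter units report endogenous TF activity; 24 h exposure, then reporter mRNA measured by RT-PCR, 6-FAM labelling, HpaI digestion and capillary electrophoresis. Bidirectional fitting versus DMSO.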

The nature of experiment [16]: ATG_M_19_TRANS: Attagene TRANS-FACTORIAL HepG2 Assay for M19 Transcription Factor (Internal Marker) (AID 2282974; active = hit-call score of the fitted dose curve at least 0.9, where 1 is the maximum). To be noted: HepG2 Attagene TRANS-FACTORIAL M19 internal marker reporter. A digest of the protocol: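 HepG2 transiently transfected with GAL4-UAS multiplex reporter constructs, exposed 24 h; reporter RNA quantified by RT-PCR, 6-FAM labeling, HpaI digestion and capillary electrophoresis; internal background marker fitted upward versus DMSO.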

The nature of experiment [17]: ATG_VDRE_CIS: Attagene CIS-FACTORIAL HepG2 Assay for human Vitamin D Receptor Element (VDRE) (AID 2282968). As to conditions: HepG2 VDRE cis-reporter transcription, actives raise or lower the signal. A digest of the protocol: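 Reporter mRNA induction, quantified by capillary electrophoresis of fluorescently labelled RT-PCR products, was read 24 h after dosing HepG2 cells carrying transiently transfected cis-regulated reporter units; gain or loss relative to DMSO.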

Experiment [18] concerns the target Nuclear receptor subfamily 1 group I member 3 (Homo sapiens) (UniProt Q14994). The experiment in a line: ATG_CAR_TRANS: Attagene TRANS-FACTORIAL HepG2 Assay for human Constitutive Androstane Receptor (CAR) (AID 2282969; active = hit-call score of the fitted dose curve at least 0.9, where 1 is the maximum;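 note: activators raise reporter mRNA above DMSO so AC50 marks induction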). To be noted: HepG2 Attagene TRANS-FACTORIAL CAR reporter. The method, boiled down:
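Readout is reporter mRNA induction, quantified by fluorescent primer extension and capillary electrophoresis after RT-PCR. Cells were HepG2 transiently carrying chimeric NR-Gal4 constructs with GAL4-UAS reporters, treated for 24 h; activity scored upward from DMSO.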

Inconclusive results are not listed. Activity calls are given as the source filed them. Rule for the calls, unless noted: active = hit-call score of the fitted dose curve at least 0.9, where 1 is the maximum; inactive = score below 0.9.

For orientation: AC50 means the concentration giving half of the maximal activity seen.

Signal transducer and activator of transcription 3 (Homo sapiens), sequence (P40763 whole entry, looked up): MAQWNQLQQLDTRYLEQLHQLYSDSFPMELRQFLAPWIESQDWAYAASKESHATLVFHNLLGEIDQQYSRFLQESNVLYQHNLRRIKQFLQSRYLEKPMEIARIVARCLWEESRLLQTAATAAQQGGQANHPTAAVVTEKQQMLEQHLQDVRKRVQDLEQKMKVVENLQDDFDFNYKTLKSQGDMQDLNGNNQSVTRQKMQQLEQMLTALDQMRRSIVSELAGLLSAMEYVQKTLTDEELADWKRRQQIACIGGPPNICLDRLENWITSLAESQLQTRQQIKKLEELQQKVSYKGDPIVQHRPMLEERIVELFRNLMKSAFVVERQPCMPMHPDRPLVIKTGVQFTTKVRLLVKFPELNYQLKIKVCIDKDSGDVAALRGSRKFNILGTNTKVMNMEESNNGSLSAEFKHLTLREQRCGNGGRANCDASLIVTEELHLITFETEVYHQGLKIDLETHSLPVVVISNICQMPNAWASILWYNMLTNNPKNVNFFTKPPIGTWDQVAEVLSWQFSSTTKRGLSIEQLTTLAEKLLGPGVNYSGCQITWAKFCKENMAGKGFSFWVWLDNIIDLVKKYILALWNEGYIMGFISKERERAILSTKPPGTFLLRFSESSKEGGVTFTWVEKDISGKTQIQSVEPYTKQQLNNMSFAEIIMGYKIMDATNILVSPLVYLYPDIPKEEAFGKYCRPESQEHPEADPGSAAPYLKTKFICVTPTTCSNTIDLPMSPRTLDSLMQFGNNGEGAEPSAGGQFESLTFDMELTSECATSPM
X-box-binding protein 1 (Homo sapiens), sequence (P17861 whole entry, looked up): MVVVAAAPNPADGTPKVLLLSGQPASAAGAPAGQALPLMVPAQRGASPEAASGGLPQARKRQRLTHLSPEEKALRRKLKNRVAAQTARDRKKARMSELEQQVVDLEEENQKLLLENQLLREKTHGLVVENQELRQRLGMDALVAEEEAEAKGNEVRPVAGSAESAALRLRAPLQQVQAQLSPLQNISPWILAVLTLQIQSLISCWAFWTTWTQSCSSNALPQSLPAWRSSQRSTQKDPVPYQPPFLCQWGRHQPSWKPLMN
Transcription factor Sp1 (Homo sapiens), sequence (P08047 whole entry, looked up): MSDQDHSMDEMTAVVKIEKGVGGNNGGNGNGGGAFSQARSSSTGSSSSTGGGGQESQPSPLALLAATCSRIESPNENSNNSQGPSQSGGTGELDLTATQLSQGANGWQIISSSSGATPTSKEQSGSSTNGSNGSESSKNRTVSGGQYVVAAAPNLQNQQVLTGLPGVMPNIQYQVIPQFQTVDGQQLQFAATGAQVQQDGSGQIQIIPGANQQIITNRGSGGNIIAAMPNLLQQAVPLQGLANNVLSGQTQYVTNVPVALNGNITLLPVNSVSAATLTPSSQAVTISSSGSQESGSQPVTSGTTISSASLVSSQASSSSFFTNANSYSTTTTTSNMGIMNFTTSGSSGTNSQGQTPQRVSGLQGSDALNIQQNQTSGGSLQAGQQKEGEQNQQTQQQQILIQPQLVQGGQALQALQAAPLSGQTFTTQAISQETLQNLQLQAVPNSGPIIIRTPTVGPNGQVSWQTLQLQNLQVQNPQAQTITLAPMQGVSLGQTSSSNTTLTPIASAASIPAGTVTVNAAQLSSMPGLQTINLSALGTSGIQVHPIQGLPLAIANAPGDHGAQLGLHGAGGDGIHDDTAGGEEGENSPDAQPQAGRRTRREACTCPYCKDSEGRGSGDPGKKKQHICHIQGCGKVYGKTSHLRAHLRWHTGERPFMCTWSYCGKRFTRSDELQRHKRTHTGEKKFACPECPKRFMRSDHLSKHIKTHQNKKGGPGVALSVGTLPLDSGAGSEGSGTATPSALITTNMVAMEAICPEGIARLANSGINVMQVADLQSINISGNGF
Paired box protein Pax-6 (Homo sapiens), sequence (P26367 whole entry, looked up): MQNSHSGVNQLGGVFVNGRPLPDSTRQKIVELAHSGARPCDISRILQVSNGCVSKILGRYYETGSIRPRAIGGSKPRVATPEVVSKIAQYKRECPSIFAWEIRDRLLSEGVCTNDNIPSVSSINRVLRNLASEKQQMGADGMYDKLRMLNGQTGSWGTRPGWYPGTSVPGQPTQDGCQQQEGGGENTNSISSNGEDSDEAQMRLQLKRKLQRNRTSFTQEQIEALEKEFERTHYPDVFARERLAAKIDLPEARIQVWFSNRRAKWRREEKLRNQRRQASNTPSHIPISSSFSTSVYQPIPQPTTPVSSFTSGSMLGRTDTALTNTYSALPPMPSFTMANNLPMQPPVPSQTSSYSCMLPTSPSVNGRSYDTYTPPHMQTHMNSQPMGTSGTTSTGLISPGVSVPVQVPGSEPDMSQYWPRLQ
Estrogen receptor (Homo sapiens), sequence (P03372 whole entry, looked up, the tested form may be a part): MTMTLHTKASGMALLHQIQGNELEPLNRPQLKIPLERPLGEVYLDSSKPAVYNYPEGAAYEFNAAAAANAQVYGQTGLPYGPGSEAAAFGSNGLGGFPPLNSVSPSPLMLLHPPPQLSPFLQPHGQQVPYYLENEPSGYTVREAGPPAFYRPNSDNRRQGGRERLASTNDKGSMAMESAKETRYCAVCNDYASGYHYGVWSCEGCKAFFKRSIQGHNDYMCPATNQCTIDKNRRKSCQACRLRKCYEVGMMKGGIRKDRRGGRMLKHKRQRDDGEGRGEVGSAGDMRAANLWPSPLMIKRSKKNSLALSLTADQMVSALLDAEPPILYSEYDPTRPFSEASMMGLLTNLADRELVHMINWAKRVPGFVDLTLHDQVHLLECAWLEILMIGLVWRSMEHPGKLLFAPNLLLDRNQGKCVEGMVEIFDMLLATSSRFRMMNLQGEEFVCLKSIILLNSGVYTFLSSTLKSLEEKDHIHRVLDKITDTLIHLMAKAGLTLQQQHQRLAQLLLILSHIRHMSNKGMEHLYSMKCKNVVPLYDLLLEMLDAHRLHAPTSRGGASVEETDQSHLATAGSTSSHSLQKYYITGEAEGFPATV
Nuclear receptor subfamily 1 group I member 3 (Homo sapiens), sequence (Q14994 whole entry, looked up, the tested form may be a part): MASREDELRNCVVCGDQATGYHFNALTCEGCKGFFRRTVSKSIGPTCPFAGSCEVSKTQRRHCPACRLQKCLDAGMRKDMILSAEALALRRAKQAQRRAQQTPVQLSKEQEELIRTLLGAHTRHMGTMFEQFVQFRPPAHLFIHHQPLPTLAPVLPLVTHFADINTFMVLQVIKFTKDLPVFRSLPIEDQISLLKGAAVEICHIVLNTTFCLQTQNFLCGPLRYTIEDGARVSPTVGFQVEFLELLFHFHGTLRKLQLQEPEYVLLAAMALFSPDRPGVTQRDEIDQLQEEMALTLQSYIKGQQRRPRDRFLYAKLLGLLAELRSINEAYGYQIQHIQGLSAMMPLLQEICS

On to `Nc1ccc(Cl)cc1`, for which the result in experiment [1], in experiment [2], in experiment [3], in experiment [4], in experiment [5] and in [6] was inactive. In addition, the result in [7], in [8], in experiment [9], in experiment [10], in experiment [11] and in [12] was inactive. For the same compound, the call in experiment [13], in [14], in [15] and in experiment [16] was inactive.
Take `O=c1ssc(Cl)c1Cl`: the AC50 was 50.3 µM (active) in experiment [1]; 62.5 µM (active) in [2]; 50.1 µM (active) in experiment [6]; 51.6 µM (active) in experiment [7]; 53 µM (active) in [11]; 52.6 µM (active) in [17]. In addition, the AC50 in [15] is 45.8 µM (active). For the same compound, the compound was classed as inactive in experiment [3], in [4], in experiment [5], in experiment [8], in experiment [9] and in [10]. In addition, the result in experiment [12], in [13], in [18] and in experiment [14] was inactive.
Turning to `CCOc1ccc(C(C)(C)COCc2cccc(Oc3ccccc3)c2)cc1`, the outcome in experiment [1], in experiment [2], in [4], in experiment [5], in [6] and in experiment [7] was inactive. For the same compound, the compound was classed as inactive in experiment [8], in experiment [9], in [10], in [11], in [12] and in experiment [13]. For the same compound, the outcome in experiment [18], in experiment [14], in experiment [15] and in experiment [16] was inactive. Moreover, the AC50 in [3] is 1.93 µM (active); in experiment [17] it was 5.77 µM (active).

The values are drawn from PubChem BioAssay (EPA / NIEHS).
